High-throughput results deposited in PubChem BioAssay by Broad Institute.
RAD52 inh = RAD52 DNA annealing inhibitors, primary screen, biochemical, FRET, single point, set 2. DNA repair protein RAD52 homolog (Homo sapiens), P43351. recombinant RAD52 DNA annealing, FRET fluorescence. inhibition, % at 18.7 µM. actives 0.46% (n = 360,000). AID 651710, 2012;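 active = every replicate showing at least 50% inhibition; inconclusive = mean inhibition at least 50% but not in every replicate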
DENV2 CPE = inhibitors of DENV2 cytopathic effect, primary screen, cell-based, plate reader, single concentration; CPE inhibition, % at 9.99 µM; DENV2-infected cells, cytopathic effect rescue; actives 1.7% (n = 350,000); AID 651640, 2012; in the data active = CPE inhibition above about 20%, passing the limit was not always enough; inconclusive = no clear call, values can overlap the other calls; tested in BHK-21 cells;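 also: 0% = median of neutral control wells and 100% = median of positive control wells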
ERAP1 inh = human ERAP1 aminopeptidase inhibitors, primary screen, biochemical, single point, plate reader; inhibition, % at 10.7 µM; Endoplasmic reticulum aminopeptidase 1 (Homo sapiens), Q9NZ08; recombinant ERAP1, Leu-AMC fluorescence, 60 min; actives 0.15% (n = 340,000);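 active = mean replicate inhibition of at least 30%, or all replicates individually reaching that 30% level; inactive = mean below 30% and not every replicate reaching it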;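 also: 0% = neutral control wells and 100% = L-leucinethiol positive control wells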
Target sequence (Q9NZ08 whole entry, looked up): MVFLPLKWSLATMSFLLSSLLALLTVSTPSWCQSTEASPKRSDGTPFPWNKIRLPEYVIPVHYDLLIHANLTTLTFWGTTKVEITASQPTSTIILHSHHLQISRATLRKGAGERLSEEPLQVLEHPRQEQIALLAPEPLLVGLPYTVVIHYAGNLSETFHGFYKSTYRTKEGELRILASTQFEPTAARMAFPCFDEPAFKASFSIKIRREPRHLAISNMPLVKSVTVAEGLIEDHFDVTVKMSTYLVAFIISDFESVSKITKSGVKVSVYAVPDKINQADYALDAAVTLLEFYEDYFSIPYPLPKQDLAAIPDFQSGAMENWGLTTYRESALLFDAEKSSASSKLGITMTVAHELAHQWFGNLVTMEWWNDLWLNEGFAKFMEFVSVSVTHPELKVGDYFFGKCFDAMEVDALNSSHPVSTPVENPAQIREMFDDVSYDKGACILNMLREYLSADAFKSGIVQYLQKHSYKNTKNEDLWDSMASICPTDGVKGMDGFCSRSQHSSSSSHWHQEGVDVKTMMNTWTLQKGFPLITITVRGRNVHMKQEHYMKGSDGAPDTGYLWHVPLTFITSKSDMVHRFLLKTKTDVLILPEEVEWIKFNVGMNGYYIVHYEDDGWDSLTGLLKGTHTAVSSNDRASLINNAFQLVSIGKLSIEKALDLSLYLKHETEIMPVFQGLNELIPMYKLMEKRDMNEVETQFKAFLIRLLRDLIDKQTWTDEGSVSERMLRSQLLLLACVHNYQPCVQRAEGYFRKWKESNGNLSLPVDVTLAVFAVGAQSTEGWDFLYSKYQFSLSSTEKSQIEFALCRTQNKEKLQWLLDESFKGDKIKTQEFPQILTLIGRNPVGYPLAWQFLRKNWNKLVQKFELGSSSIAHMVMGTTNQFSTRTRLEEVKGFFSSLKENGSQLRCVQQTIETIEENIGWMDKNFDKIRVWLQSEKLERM
MLL AF4-AF9 inh = inhibitors of AF4 peptide binding to AF9, primary screen, biochemical, AlphaScreen, biotin-AF4 peptide, FLAG-AF9, single point; inhibition, % at 10 µM; Protein AF-9 (Homo sapiens), P42568; actives 0.47% (n = 350,000);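 active = every replicate reaching a set inhibition limit, whatever the replicate mean, cut at about 25% in these data; inconclusive = mean inhibition reaches that limit but some replicates miss it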;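 also: 0% = plate neutral control median and 100% = total signal loss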
FGF22 binding = binders of human FGF22 protein, primary screen, FGF22 synaptogenesis inhibitor project, biophysical, thermal shift, single point; Fibroblast growth factor 22 (Homo sapiens), Q9HCT0; recombinant FGF22 thermal shift, SYPRO orange fluorescence; percent of sucrose octasulfate shift, DMSO zero; activity (Tm shift, normalised), % at 9.99 µM; actives 1.5% (n = 340,000); AID 651658, 2012;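 active = mean Tm shift, scaled 0 neutral to 100 positive control, at about 1.3% or above, every replicate too, limit read from the data; inconclusive = no clear call, values can overlap the other calls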
The depositor's hits bear a star; ? = inconclusive; . = not tested or not shown; ! = a repeat was not active. A selection: hits, their analogues and other compounds. The true share with any hit is near 4%.

SMILES | RAD52 inh | DENV2 CPE | ERAP1 inh | MLL AF4-AF9 inh | FGF22 binding
O=C(CNC(=O)OCc1ccccc1)Nc1ccc(F)cc1 | 0 | -7 | 32* | -7 | 0
CCC(=O)N1CCC2(CC1)CN(C(=O)NC1CCCC1)[C@@H](CO)c1c2c2ccc(OC)cc2n1C | . | -14 | . | 0 | 0
O=C(Nc1cc([N+](=O)[O-])ccc1O)c1ccc2c(c1)C(=O)N(Cc1ccco1)C2=O | 0 | 26* | -1 | 0 | 0
CN1c2ccc(C3=CCCCC3)cc2[C@@H]2[C@@H](CCN2C(=O)C2CCC2)[C@@H]1CO | -4 | 16 | 3 | 28* | .
CC(C)OC(=O)N(C)C[C@@H]1OCc2cn(nn2)CCCC(=O)N([C@@H](C)CO)C[C@H]1C | 6 | 36*! | -2 | -3 | 0
C[C@@H]1CN([C@@H](C)CO)C(=O)CCCn2cc(nn2)CO[C@H]1CN(C)C(=O)OCc1ccccc1 | 2 | -8 | -3 | -1 | 0
CCCN1CCN(C(=O)Cn2nc(CC)n3c(cc4sccc43)c2=O)CC1 | -7 | 10 | 0 | 0 | 44*
COc1ccccc1NC(=O)CN(Cc1ccco1)C(=O)c1ccc(N2CCCC2=O)cc1 | -31 | ? | 2 | 2 | 44*
CCCCNC(=O)C1(C)CCN1C(=O)c1ccncc1 (stereo not given) | 3 | -1 | 1 | 0 | 0
CCOc1ccc(N(CC(=O)NC2CCCC2)S(=O)(=O)c2c(C)[nH]c(=O)[nH]c2=O)cc1 | 0 | 54* | -8 | 2 | 0
COc1ccc2c3c(n(C)c2c1)[C@H](CO)N(CC1CC1)CC31CCN(C(=O)Nc2ccc(F)cc2F)CC1 | . | 2 | . | -2 | 0
CN=c1scc(-c2ccco2)n1/N=C/c1ccc(O)c(O)c1 | -12 | -4 | 1 | 26* | -1
C[C@@H]1CN([C@H](C)CO)C(=O)c2cc(NC(=O)Cn3cnnn3)ccc2O[C@H]1CN(C)Cc1ccc(-c2ccccc2)cc1 | -9 | 3 | 0 | 9 | .
c1ccc(-c2ccccc2OCc2nnc3n2CCC3)cc1 | 3 | 0 | -2 | -1 | 43*
COc1ccc(/C=C/C(=O)O)cc1 | -13 | -10 | 5 | -1 | 0
O=S(=O)(c1ccc(S(=O)(=O)N2CCOCC2)cc1)N1CCCC1 | -4 | -1 | 2 | -2 | 43*
COc1ccc(-c2ccc([C@@H]3[C@H]4CN(C(=O)NC(C)C)CCCCN4[C@H]3CO)cc2)cc1 | -15 | -8 | 2 | -2 | 0
C[C@H]1CN([C@@H](C)CO)C(=O)c2cc(NS(=O)(=O)c3ccc(F)cc3)ccc2O[C@@H]1CN(C)S(=O)(=O)c1ccc(F)cc1 | 5 | 54* | 0 | -3 | 0
CN1C(=O)c2cc(NC(=O)Nc3ccccc3)ccc2OC[C@@H]2O[C@H](CC(=O)NC3CCC3)CC[C@@H]21 | -21 | 4 | 2 | 0 | -1
O=C(C[C@@H]1CC[C@H]2[C@@H](COC[C@H](O)CN2C(=O)Nc2cc(Cl)cc(Cl)c2)O1)NCC1CCCCC1 | 0 | -14 | -1 | 0 | -1
CN(C)CC(=O)Nc1ccc2c(c1)[C@H]1C[C@@H](CC(=O)NCc3cccnc3)O[C@H](CO)[C@H]1O2 | -6 | 4 | -3 | 0 | 0
CCCn1c(=O)c(C(=O)NNS(=O)(=O)c2ccc(C)cc2)c(O)c2ccccc21 | -5 | 35* | -2 | -5 | 0
COc1cccc(NC(=O)N[C@@H]2C=C[C@H](CC(=O)Nc3ccccc3)O[C@@H]2CO)c1 | -5 | 2 | 0 | -2 | .
CCCNC(=O)N[C@H]1CC[C@H](CC(=O)NC2CCCCC2)O[C@H]1CO | -16 | 12 | -2 | -2 | 0
CCOC(=O)N1CCN(C(=O)C2CCN(S(=O)(=O)c3ccc(F)cc3)CC2)CC1 | -5 | . | -11 | -1 | 43*
SMILES | RAD52 inh | DENV2 CPE | ERAP1 inh | MLL AF4-AF9 inh | FGF22 binding
Cn1ccc2c(N3CCOCC3)cc3c(c21)C1CCC3C1 (stereo not given) | -10 | -9 | 0 | 26* | 0
C[C@H]1CN([C@@H](C)CO)C(=O)Cc2cc(NC(=O)Nc3ccc4c(c3)OCO4)ccc2O[C@H]1CN(C)C(=O)Nc1ccccc1 | . | -2 | . | . | 0
Cc1ccc(CNC(=O)C2CCCN(c3nc(C)cc(C)n3)C2)cc1 (stereo not given) | -9 | -1 | 3 | -1 | 43*
CO[C@H]1CN(C)C(=O)c2ccc(NC(=O)Nc3cc(F)ccc3F)cc2OC[C@@H](C)N(C(=O)c2cnccn2)C[C@@H]1C | 11 | -4 | 0 | 3 | 0
COc1cc2c(cc1OC)CN(C(=O)[C@@H]1[C@H]3C(=O)O[C@H](c4ccccc4)[C@H](c4ccccc4)N3[C@H](c3ccc(OCCO)cc3)[C@@]13C(=O)Nc1ccc(C#CC4(O)CCCCCC4)cc13)CC2 | -82 | 4 | 2 | -2 | 0
COc1ccc(S(=O)(=O)N(C)C[C@@H]2Oc3ccc(NC(=O)Nc4ccccc4)cc3C(=O)N([C@@H](C)CO)C[C@H]2C)cc1 | -7 | 35* | 3 | -1 | 0
O=C(C[C@@H]1C[C@H]2c3cc(NC(=O)NC4CCCC4)ccc3O[C@H]2[C@@H](CO)O1)NCc1ccc(Oc2ccccc2)cc1 | -5 | -2 | -1 | -1 | 1
COc1ccc(-c2ccc([C@H]3[C@H](CO)N4CCCCN(C(=O)NC(C)C)C[C@@H]34)cc2)cc1 | 2 | 40* | 3 | 0 | 0
CCCNC(=O)N1CC2(CN(Cc3cccc(OC)c3)C2)c2c(n(C)c3cc(OC)ccc23)[C@H]1CO | 4 | -7 | -1 | ? | 0
Cc1nc(C)c(CC(=O)N/N=C/c2ccc(O)cc2)c(=O)[nH]1 | -4 | 31* | 1 | -10 | 0
COCC(=O)Nc1ccc2c(c1)[C@H]1C[C@@H](CC(=O)N3CCc4ccccc4C3)O[C@@H](CO)[C@H]1O2 | -4 | -2 | 0 | -1 | 0
CCC(=O)Nc1ccc2c(c1)OC[C@H](C)N(C(=O)CC1CC1)C[C@H](C)[C@@H](OC)CN(C)C2=O | 7 | 3 | 1 | -2 | 0
CCC(=O)N1CC2(C1)CN(C(=O)CN1CCOCC1)[C@H](CO)c1[nH]c3cc(OC)ccc3c12 | . | 30* | . | -7 | 0
N#C[C@@H]1[C@H](c2ccc(C3=CCCCC3)cc2)[C@H](CO)N1S(=O)(=O)c1ccccc1 | -48 | 3 | -3 | 1 | 0
C[C@@H]1CN([C@H](C)CO)C(=O)Cc2cc(NC(=O)CCN3CCOCC3)ccc2O[C@H]1CN(C)Cc1ccccc1 | -1 | -7 | 4 | 2 | -1
CCC(=O)N1[C@@H]2c3ccc(-c4ccccc4F)c(=O)n3C[C@H]1[C@H](CO)[C@H]2C(=O)NC1CCCC1 | -1 | ? | -4 | -1 | 0
Cc1ccc(NC(=O)Cn2cnc3ccccc32)cc1C | -10 | -2 | 1 | -1 | 43*
COc1ccc2c3c([nH]c2c1)[C@H](CO)N(S(C)(=O)=O)CC31CCN(Cc2nccs2)CC1 | . | -12 | . | 8 | 0
O=C(c1cccc(F)c1)N1C[C@@H]2[C@H](c3ccccc31)[C@@H](CO)N2C(=O)c1ccc(F)cc1 | -9 | 2 | 0 | -3 | 0
CC(C)NC(=O)Nc1ccc2c(c1)C(=O)N([C@H](C)CO)C[C@@H](C)[C@H](CN(C)CC1CC1)OCCCC[C@H](C)O2 | 7 | -4 | 0 | 10 | 0
